HP1b chromo inh: blocks HP1-beta chromodomain binding to methylated histone tails; P83916; AlphaScreen HP1-beta / biotin-H3K9me3 peptide binding; Potency, µM (top dose mostly 114 µM), most hits filed as inhibitors; 0.56% of 390,000 active; AID 540317; note: nearly all actives have a fitted effect of over 70% in size
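AlphaScreen: HP1-beta (50 nM) preformed 30 min with biotin-H3(1-18)K9me3 peptide (50 nM) in PBS pH 7.4, 0.01% Tween-20. Compound added for 30 min at RT, then streptavidin donor/nickel chelate acceptor beads (10 ug/mL) for 30 min.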
Sfp inh: Sfp phosphopantetheinyl transferase inhibition. Q9F4F7. Biochemical Sfp PPTase activity, qHTS. Potency, µM, actives largely listed as inhibitors. 3.5% of 310,000 active;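 note: the enzyme is Sfp with the accession as filed and its product quenches rhodamine fluorescence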
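Fluorescence-quenching assay with 15 nM Sfp, 5 uM rhodamine-CoA and 12.5 uM BHQ-2-labelled ybbR peptide in pH 7.6 Hepes/MgCl2 buffer. Enzyme was pre-incubated with compound for 15 min at room temperature. Rate was taken from the 30-min fluorescence change (525/598 nm).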
JMJD2A Tudor: JMJD2A Tudor domain (human) inhibition | AlphaScreen JMJD2A-Tudor / H3K4me3 peptide binding | O75164 | Potency, µM (doses to about 114 µM), most hits filed as inhibitors | 4.4% of 390,000 active; note: nearly all actives have a fitted effect of over 50% in size
BAZ2B inh: blocks human BAZ2B. Potency, µM (highest dose often 114 µM), actives largely listed as inhibitors. AlphaScreen BAZ2B-H3K14Ac peptide displacement. 4.4% of 360,000 active. Q9UIF8. AID 504333; note: nearly all actives have a fitted effect of over 60% in size
Target sequence (Q9UIF8 whole entry, looked up): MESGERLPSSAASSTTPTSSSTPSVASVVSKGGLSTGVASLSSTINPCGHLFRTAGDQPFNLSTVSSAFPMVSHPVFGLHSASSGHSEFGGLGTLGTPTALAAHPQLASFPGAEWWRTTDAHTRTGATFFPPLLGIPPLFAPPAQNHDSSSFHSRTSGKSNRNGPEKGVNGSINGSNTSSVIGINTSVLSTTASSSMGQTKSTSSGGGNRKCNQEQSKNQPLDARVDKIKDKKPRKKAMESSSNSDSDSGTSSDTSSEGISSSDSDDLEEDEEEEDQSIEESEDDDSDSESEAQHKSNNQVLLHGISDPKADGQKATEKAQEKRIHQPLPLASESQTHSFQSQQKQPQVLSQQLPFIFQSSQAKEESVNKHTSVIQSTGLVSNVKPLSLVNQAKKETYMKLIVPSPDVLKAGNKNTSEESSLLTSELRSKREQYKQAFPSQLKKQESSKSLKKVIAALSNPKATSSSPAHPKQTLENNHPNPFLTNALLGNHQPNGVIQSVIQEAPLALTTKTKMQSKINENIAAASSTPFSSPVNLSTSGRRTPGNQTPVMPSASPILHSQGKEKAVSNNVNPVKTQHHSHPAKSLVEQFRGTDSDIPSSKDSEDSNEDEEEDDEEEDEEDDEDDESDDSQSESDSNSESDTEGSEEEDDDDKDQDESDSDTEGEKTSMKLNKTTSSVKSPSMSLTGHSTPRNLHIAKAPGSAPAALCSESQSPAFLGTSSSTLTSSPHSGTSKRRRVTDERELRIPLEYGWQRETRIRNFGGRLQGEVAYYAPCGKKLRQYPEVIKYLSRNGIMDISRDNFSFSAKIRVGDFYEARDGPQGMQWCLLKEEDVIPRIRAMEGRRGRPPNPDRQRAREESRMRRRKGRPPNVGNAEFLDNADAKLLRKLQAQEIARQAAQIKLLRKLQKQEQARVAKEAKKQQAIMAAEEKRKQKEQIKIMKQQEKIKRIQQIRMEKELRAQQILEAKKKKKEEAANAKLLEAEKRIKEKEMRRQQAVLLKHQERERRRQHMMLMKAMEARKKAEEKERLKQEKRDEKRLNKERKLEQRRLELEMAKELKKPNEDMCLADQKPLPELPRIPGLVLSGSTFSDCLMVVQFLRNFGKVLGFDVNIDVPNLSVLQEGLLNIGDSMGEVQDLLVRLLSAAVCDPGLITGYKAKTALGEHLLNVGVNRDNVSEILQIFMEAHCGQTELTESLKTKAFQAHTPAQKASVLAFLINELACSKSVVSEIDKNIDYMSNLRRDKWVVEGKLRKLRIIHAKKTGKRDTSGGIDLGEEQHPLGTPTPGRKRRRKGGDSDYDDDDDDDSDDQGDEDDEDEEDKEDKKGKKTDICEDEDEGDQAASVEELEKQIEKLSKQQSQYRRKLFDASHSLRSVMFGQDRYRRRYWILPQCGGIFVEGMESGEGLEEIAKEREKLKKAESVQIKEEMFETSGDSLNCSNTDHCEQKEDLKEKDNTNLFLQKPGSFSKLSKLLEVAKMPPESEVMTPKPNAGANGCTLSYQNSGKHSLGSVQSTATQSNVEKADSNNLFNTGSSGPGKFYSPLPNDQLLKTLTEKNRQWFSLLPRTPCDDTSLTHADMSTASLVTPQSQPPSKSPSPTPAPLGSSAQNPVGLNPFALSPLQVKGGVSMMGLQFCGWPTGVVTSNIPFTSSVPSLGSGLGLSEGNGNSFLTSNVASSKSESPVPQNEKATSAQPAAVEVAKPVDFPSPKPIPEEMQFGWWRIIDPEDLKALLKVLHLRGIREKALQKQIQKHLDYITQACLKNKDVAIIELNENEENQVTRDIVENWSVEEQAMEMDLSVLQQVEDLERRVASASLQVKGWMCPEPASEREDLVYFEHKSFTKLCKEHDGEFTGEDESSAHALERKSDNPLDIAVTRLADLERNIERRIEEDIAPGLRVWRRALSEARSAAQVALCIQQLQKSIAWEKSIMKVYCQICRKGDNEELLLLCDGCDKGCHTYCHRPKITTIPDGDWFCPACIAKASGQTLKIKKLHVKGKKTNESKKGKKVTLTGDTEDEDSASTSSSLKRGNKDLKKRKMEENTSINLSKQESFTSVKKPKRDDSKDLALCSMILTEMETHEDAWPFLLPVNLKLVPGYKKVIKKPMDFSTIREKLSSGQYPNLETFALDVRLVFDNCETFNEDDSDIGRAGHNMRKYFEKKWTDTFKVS
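BAZ2B 50 nM plus b-H3(5-23)K14Ac 50 nM, PBS pH 7.4/0.01% Tween-20, 30 min RT; compound added (max 110 uM), 30 min RT; streptavidin donor/Ni-chelate acceptor beads 10 ug/mL final, 20 min dark; AlphaScreen read.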
L3MBTL1 block: inhibitors of human L3MBTL1; AlphaScreen L3MBTL1–H3K9me1 peptide binding; Potency, µM (top dose mostly 57.1 µM), actives largely listed as inhibitors; 0.66% of 230,000 active; note: nearly all actives have a fitted effect of over 60% in size
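L3MBTL1 50 nM + b-AHA-H3(1-15)K9me1 75 nM, 30 min RT; compound added, 30 min RT; streptavidin donor/Ni-chelate acceptor beads 10 ug/mL each final, 30 min RT dark; AlphaScreen read.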
G9a block: blocks human histone lysine methyltransferase G9a | Q96KQ7 | G9a H3K9 monomethylation, AlphaScreen, 2 h | Potency, µM (top dose mostly 102 µM), usual class: inhibitors | 8.8% of 350,000 active | AID 504332; note: nearly all actives have a fitted effect of over 75% in size
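Methyltransferase reactions run at room temperature for 2 h (20 nM enzyme, 500 nM biotin-H3K9 peptide, 20 uM SAM) after a 15 min compound preincubation; product detected by AlphaScreen beads and anti-H3K9me1 antibody.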
Each line names hits and unclear results; the compound was inactive in the other large screens. Hits are enriched below; roughly 12% of the tested compounds scored in any of these assays. Calls come from the whole dose curve; as a rule, active = well fitted curve in the direction sought with a large enough effect; inconclusive = small, poorly fitted or top-dose-only effect, or another doubt; inactive = no such curve, though single readings can be large; an effect the other way counts as inactive or inconclusive.

COc1cccc(CNC(=O)[C@H](CCSC)NC(=O)N2CCn3c2nc2ccccc23)c1	BAZ2B inh inconclusive, G9a block 50µM (no result: L3MBTL1 block)
C[C@H](O/N=C1/[C@H]2O[C@@H]2[C@@H](O)[C@H]2[C@H]1CCn1c(=O)n(-c3ccccc3)c(=O)n12)c1cn([C@H](CO)Cc2ccccc2)nn1	none (no result: HP1b chromo inh, JMJD2A Tudor, BAZ2B inh, L3MBTL1 block, G9a block)
CC(=O)c1cc(-c2ccccc2)n(CC(=O)N2CCCC2)c1C	BAZ2B inh 56µM, G9a block inconclusive (no result: L3MBTL1 block)
COc1ccc(NC(=O)CSc2nc3ccccc3n2CC(=O)N2CCCC(C)C2)cc1 (configuration not stated)	none (no result: Sfp inh, L3MBTL1 block)
CCCCn1c(SCC(=O)c2ccccc2)nc2c(sc3ccccc32)c1=O	none (no result: Sfp inh, L3MBTL1 block)
COc1ccc(C(CNC(=O)c2cccc([N+](=O)[O-])c2)N2CCOCC2)cc1 (configuration not stated)	none (no result: Sfp inh, L3MBTL1 block)
O=C(Nc1ccccc1F)C1CCCN(S(=O)(=O)c2ccccc2)C1 (configuration not stated)	JMJD2A Tudor 13µM
O=CN1CCN(C(=O)c2ccccc2F)CC1	none (no result: BAZ2B inh)
CC(C)Oc1ccc(CNC(=O)Cn2nc(N3CCN(c4ccccc4)CC3)ccc2=O)cc1	none (no result: Sfp inh, L3MBTL1 block)
CN(C)/N=C/C=C1\CC/C(=C\c2ccc(F)c(F)c2)C1=O	JMJD2A Tudor inconclusive (no result: Sfp inh, BAZ2B inh, L3MBTL1 block, G9a block)
O=C1N(Cc2cccnc2)C[C@@H]2C[C@@H](c3ccc(-c4ccccc4)cc3)N3CCC[C@@]123	G9a block 50µM
CCc1ccc(NC(=O)Cn2cnc3nc4c(cc3c2=O)CCCC4)cc1	JMJD2A Tudor inconclusive (no result: Sfp inh, L3MBTL1 block)
CC1(C)Cc2c(C#N)c(SCc3ccccc3)nc(N3CCOCC3)c2CO1	none
Cc1ccccc1OCCn1c(=S)[nH]c2c(N)ncnc21	HP1b chromo inh inconclusive, JMJD2A Tudor 7.08µM, G9a block 1.78µM (no result: L3MBTL1 block)
COc1cc([N+](=O)[O-])cc(/C=N/NC(=O)c2cncc(Br)c2)c1O	JMJD2A Tudor 20µM, BAZ2B inh 10µM, L3MBTL1 block inconclusive (no result: G9a block)
O=S(=O)(c1ccc(Cl)cc1)c1nc(-c2ccccc2F)oc1NCCCN1CCOCC1	JMJD2A Tudor inconclusive, BAZ2B inh inconclusive, G9a block 79µM (no result: L3MBTL1 block)
CC(CN)(NS(=O)(=O)c1ccccc1)c1ccccc1 (configuration not stated)	none (no result: G9a block)
CC1=CC(=O)C(C(C)C)=CC1=NC(=O)c1ccc(C)cc1	HP1b chromo inh 22µM, Sfp inh 10µM, JMJD2A Tudor 50µM, BAZ2B inh 40µM, G9a block 8.9µM
Cc1ccc(S(=O)(=O)CC(=O)N(CCCN2CCOCC2)c2nc3c(F)cccc3s2)cc1	G9a block inconclusive (no result: Sfp inh)
COc1ccc(C2c3[nH]c4ccccc4c3CCN2CCCn2cccn2)c(C)c1C (configuration not stated)	JMJD2A Tudor inconclusive, BAZ2B inh inconclusive, L3MBTL1 block inconclusive, G9a block 40µM
Cc1snc2sc(C(=O)c3ccc(F)cc3)c(N)c12	Sfp inh 40µM (no result: L3MBTL1 block, G9a block)
COC(=O)c1ccccc1NC(=S)NC(=O)c1ccc2c(c1)OCO2	G9a block 40µM (no result: L3MBTL1 block)
CCN1C(c2ccc(F)cc2)=CS/C1=C(\C#N)c1nnc2n1-c1ccccc1SC2	JMJD2A Tudor inconclusive, BAZ2B inh inconclusive, G9a block 32µM
COc1ccc(NC2=C(c3ccc(OC)cc3)C(=O)c3ccccc32)cc1	none
Oc1c(C=Nc2ccccc2)sc2ccccc12	none
CCOc1cc(N2CCOCC2)c(OCC)cc1NC(=O)CN1CCN(Cc2ccc3c(c2)OCO3)CC1	none
CCN1/C(=C2\C(=O)N(c3ccccc3)N=C2C)C=Cc2cc(C)ccc21	BAZ2B inh 56.2µM, G9a block inconclusive
CN(C)c1ccc(-c2nc(N3CCNCC3)c3ccccc3n2)cc1	none (no result: HP1b chromo inh, JMJD2A Tudor, BAZ2B inh, L3MBTL1 block, G9a block)
Cc1ccccc1CN1C(=O)c2ccccc2S(=O)c2ccc(C(=O)NCc3ccccc3)cc21 (configuration not stated)	none (no result: Sfp inh, L3MBTL1 block)
CCOC(=O)c1[nH]c2ccccc2c1NC(=O)c1cc(OC)cc(OC)c1	none (no result: Sfp inh, L3MBTL1 block)

High-throughput results from PubChem BioAssay.
